# Inconclusive results are not listed. The source made the active and inactive calls. Rule for the calls: active = hit-call score of the fitted dose curve at least 0.9, where 1 is the maximum; inconclusive = response in the unintended direction; inactive = score below 0.9.
# Assay: ACEA_AR_agonist_AUC_viability: ACEA Biosciences xCELLigence Real-Time Cell Analysis on Androgen Receptor Agonism for Viability (AID 2283775);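 for AC50: viability read 80 hours after compound addition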
# Method in brief: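 Viability endpoint from xCELLigence impedance in 22Rv1 prostate cells at 80 h. Eight-point series, 100 uM maximum final.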
Compound,outcome,AC50
OCCN1CCNCC1,inactive,
CC(C)=CCC[C@](C)(O)[C@@H]1CC=C(C)CC1,inactive,
CCCCCCCCC=O,inactive,
CCN(CC)c1ccc2c(-c3ccccc3C(=O)O)c3ccc(=[N+](CC)CC)cc-3oc2c1,,9.44 µM (active)
NC(=O)NC1NC(=O)NC1=O (stereo not given),inactive,
CCCCC(CC)COC(=O)/C=C\C(=O)OCC(CC)CCCC (stereo not given),inactive,
BrC1CCC(Br)C(Br)CCC(Br)C(Br)CCC1Br (stereo not given),inactive,
CCCCCCCCCCCCN,inactive,
OCCOCCOCCOCCO,inactive,
CCC/C=C/C=O,inactive,
CC1=CC(=O)NS(=O)(=O)O1,inactive,
CC(C)C[C@H]1C(=O)N2CCC[C@H]2[C@]2(O)O[C@](NC(=O)[C@@H]3C=C4c5cccc6[nH]c(Br)c(c56)C[C@H]4N(C)C3)(C(C)C)C(=O)N12,inactive,
CCCCCCCCCCCCCCCCCC(=O)OCC(CC)CCCC (stereo not given),inactive,
O=C(O)Cc1cccc2ccccc12,inactive,
C=CC(C)(O)CCC=C(C)CCC=C(C)C (stereo not given),inactive,
CC1(C)[C@@H]2CC[C@@]1(C)[C@H](O)C2,inactive,
CCCOCC(C)O (stereo not given),inactive,
CCCCC[Si](OCC)(OCC)OCC,inactive,

Compound,outcome,AC50
CC(C)(C)C(=O)c1ccccc1,inactive,
CC(=O)C=CC1=C(C)CCCC1(C)C,inactive,
C=O,inactive,
OC1OC[C@@H](O)[C@H](O)[C@H]1O (stereo not given in full),inactive,
O=C[C@@H](O)[C@H](O)[C@H](O)CO,inactive,
CCCCCCCCCC=O,inactive,
CC(C)CCCCCCCOC(=O)c1ccc(C(=O)OCCCCCCCC(C)C)c(C(=O)OCCCCCCCC(C)C)c1,inactive,
CCCC/C=C\CCCCCCCCCC=O,inactive,
CCCCCCCCC,inactive,
CCCCCC(CO)CCC (stereo not given),inactive,
CCCCCCCCCCN,inactive,
COc1c(Cl)c(Cl)c(Cl)c(Cl)c1Cl,inactive,
O=C1C(c2[nH]c3ccc(S(=O)(=O)O)cc3c2O)=Nc2ccc(S(=O)(=O)O)cc21,inactive,
C=C(C)C(=O)O,inactive,
CN(C)CCCN,inactive,
NCCCN1CCOCC1,inactive,
Cc1ccc(S)cc1,inactive,
O=C(O)CCCCCCCC(=O)O,inactive,

# Assay: ACEA_AR_antagonist_AUC_viability: ACEA Biosciences xCELLigence Real-Time Cell Analysis on Androgen Receptor Antagonism for Viability (AID 2283776);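 note: 22Rv1 human prostate cancer cells growing on impedance electrode plates; area under impedance growth curve at 80 h after dosing as viability; hits lower the growth signal relative to DMSO meaning cytotoxicity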
# Method in brief: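 Real-time electrical impedance tracks 22Rv1 proliferation after continuous compound exposure (top 100 uM final, 1:4 steps, 8 concentrations). The 80 h area-under-curve serves as the cytotoxicity readout relative to DMSO.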
row,Compound,outcome
1,O=C1c2ccccc2C(=O)N1SC1CCCCC1,inactive
2,C[Si](O[Si](C)(C)C)O[Si](C)(C)C,inactive
3,NCCCN1CCOCC1,inactive
4,CCCCOCCOCCOCCOCCO,inactive

# Source: PubChem BioAssay (EPA / NIEHS)
